Data on 40 molecules can be found in PubChem BioAssay AID1751 (National Center for Advancing Translational Sciences (NCATS), 2009).

Values joined by “and” are separate entries in the source; they are usually repeats but may differ in a detail not shown here. Identical values can stand only once. Inconclusive results are not listed. Active and inactive are the calls of the source. The call rests on the fitted dose curve; in most records, active means well fitted activation curve with a large enough effect; inconclusive means small, poorly fitted or top-dose-only effect; inactive means no such curve, though single readings can be large or run the other way.

Chain of Pyruvate kinase PKM (Homo sapiens) (P14618 whole entry, looked up, canonical isoform): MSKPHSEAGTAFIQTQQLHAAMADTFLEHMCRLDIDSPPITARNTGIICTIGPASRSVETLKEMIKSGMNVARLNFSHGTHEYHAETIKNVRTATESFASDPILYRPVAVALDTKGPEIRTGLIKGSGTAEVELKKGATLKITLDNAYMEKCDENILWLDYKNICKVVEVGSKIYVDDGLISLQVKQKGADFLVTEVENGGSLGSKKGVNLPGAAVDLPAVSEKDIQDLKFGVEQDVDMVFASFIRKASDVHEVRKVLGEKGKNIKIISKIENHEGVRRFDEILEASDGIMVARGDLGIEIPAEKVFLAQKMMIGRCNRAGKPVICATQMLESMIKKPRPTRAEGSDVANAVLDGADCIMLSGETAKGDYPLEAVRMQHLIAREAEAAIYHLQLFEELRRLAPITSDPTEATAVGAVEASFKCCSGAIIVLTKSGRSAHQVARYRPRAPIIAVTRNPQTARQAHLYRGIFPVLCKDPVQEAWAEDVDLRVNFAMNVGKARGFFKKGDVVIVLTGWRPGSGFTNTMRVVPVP

The target of this assay is Pyruvate kinase PKM (Homo sapiens) (UniProt P14618). The assay can be described thus: Confirmation Concentration-Response Assay for Activators of Human Muscle isoform 2 Pyruvate Kinase. The settings on record: purified hPK-M2, Kinase-Glo ATP luminescence, 1 h; series mostly up to 57.5 µM. An excerpt:
NIH Chemical Genomics Center [NCGC] Matthew G. Vander Heiden, M.D., Ph.D. [Harvard Medical School, 77 Avenue Louis Pasteur, Boston, MA 02115] MLPCN Grant: 1 R03 MH085679-01 NCGC Assay Overview: Human pyruvate kinase muscle 2 (hPK-M2) enzyme was supplied as a highly purified (>95% pure) preparation from Harvard Medical School and assayed for its ability to generate ATP from ADP using phosphoenolpyruvate (PEP) as a substrate. ATP generation was detected in a coupled reaction by luciferase-mediated luminescence, an ATP-dependent process. Pyruvate kinase substrates, PEP and ADP, were present in the assay at Km and approximately 10-fold below Km respectively. The enzyme was assayed at an intermediate level of activity to screen for both inhibitors and activators.
NCGC Assay Protocol Summary: Three uL of substrate mix (at r.t.) in assay buffer (50 mM Imidazole pH7.2, 50 mM KCl, 7 mM MgCl2, 0.01% Tween 20, 0.05% BSA) was dispensed into white solid bottom 1,536 well microtiter plates so that the final concentrations of substrates in the assay were 0.1 mM ADP and 0.5 mM PEP. 23 nL of compound were delivered by a pin tool and 1 uL of enzyme mix (final concentration of 0.1 nM) in assay buffer (4 degree Celsius) was added. Plates were incubated at room temperature for 1 hour. Two uL of detection mix (Kinase-Glo, Promega; at 4 degree Celsius protected from light) was added and luminescence read by a ViewLux (Perkin Elmer) at 1 second exposure/plate. Data were normalized to the uninhibited (column 3) and AC100 inhibition (no enzyme in column 2). To monitor activation, the first column contained a titration of the activator, NCGC00031955-03 (16-point 1:2 dilutions in duplicate starting at 57 uM) and the first 16 rows of column 4 contained 57 uM of NCGC00031955-03.
For orientation: Kinase-Glo reads ATP consumption through a luciferase reaction.
On to `CC(=O)c1cc2c(s1)c1cnn(Cc3ccccc3F)c(=O)c1n2C`, for which the Potency was 7.1 nM (active). Then `COc1cc2c(s1)c1cnn(Cc3ccccc3F)c(=O)c1n2C`, with 40.1 nM (active); and `Cc1cc2c(s1)c1cnn(Cc3ccccc3F)c(=O)c1n2C`, with 40.1 nM (active); and `Cc1cc2c(s1)c1cnn(Cc3cccc(F)c3)c(=O)c1n2C`, with 101 nM (active). Then `CC(O)c1cc2c(s1)c1cnn(Cc3ccccc3F)c(=O)c1n2C` (stereo not given), with 113 nM (active). Next, `Cn1c2ccsc2c2cnn(Cc3ccccc3F)c(=O)c21`: 318 nM (active); `COC(=O)c1cc2c(s1)c1cnn(Cc3ccccc3F)c(=O)c1n2C`: 39.1 nM (active); `CN1CCOc2ccc(S(=O)(=O)N3CCN(S(=O)(=O)c4c(F)cccc4F)CC3)cc21`: 2010 nM (active). As for `CCN1CCc2c(sc(NC(=S)NC(=O)c3ccccc3)c2C#N)C1`, the Potency result is “inactive”.

Regarding `O=C1C(=C2SCCCS2)CC/C1=C\c1ccc(F)cc1`, the Potency result is “inactive”. Next, `O=S(=O)(c1ccc2c(c1)OCCO2)N1CCN(S(=O)(=O)c2ccccc2F)CC1`: 56.6 nM (active); `O=S(=O)(NC1CCN(S(=O)(=O)c2c(F)cccc2F)C1)c1ccc2c(c1)OCCO2` (stereo not given): 11300 nM (active). Then `O=S(=O)(c1ccc(Cl)cc1)N1CCN(S(=O)(=O)c2ccc3c(c2)OCCO3)CC1`, with 56.6 nM (active); and `O=S(=O)(c1ccc2c(c1)OCCO2)N1CCN(S(=O)(=O)c2ccc(F)cc2F)CC1`, with 63.5 nM (active); and `Cc1ccc(Cn2ncc3c4sc(C)cc4n(C)c3c2=O)c(C)c1`, with 56.6 nM (active).

As to `O=S(=O)(NCCNS(=O)(=O)c1c(F)cccc1F)c1ccc2c(c1)OCCO2`, the Potency was 20100 nM (active). Then `O=S(=O)(c1c(F)cccc1F)C1CCN(S(=O)(=O)c2ccc3c(c2)OCCO3)CC1`, with 201 nM (active). Next, `O=C(CN1C(=O)N/C(=C\c2cccn2-c2cccc(C(=O)O)c2)C1=O)Nc1ccccc1F`: “inactive”. Next, `O=S(=O)(NCC1CN(S(=O)(=O)c2c(F)cccc2F)C1)c1ccc2c(c1)OCCO2`: 2530 nM (active). For the molecule `O=C1CN(S(=O)(=O)c2c(F)cccc2F)CCN1S(=O)(=O)c1ccc2c(c1)OCCO2`, the Potency was 89.7 nM (active). Then `Cc1cc2c(s1)c1cnn(Cc3cccc(F)c3F)c(=O)c1n2C`, with 113 nM (active); and `O=S(=O)(NC1CCC(NS(=O)(=O)c2c(F)cccc2F)CC1)c1ccc2c(c1)OCCO2` (stereo not given), with 1.27 µM (active) and 22.5 µM (active); and `C[C@@H]1CN(S(=O)(=O)c2c(F)cccc2F)CCN1S(=O)(=O)c1ccc2c(c1)OCCO2`, with 1790 nM (active). Next, `O=C(c1ccc2c(c1)OCCO2)N1CCN(S(=O)(=O)c2c(F)cccc2F)CC1`: “inactive”; `COc1ccc(S(=O)(=O)N2CCN(S(=O)(=O)c3c(F)cccc3F)CC2)cc1`: 56.6 nM (active). As for `Oc1ccc(-c2nnc(-c3ccc(O)cc3)nn2)cc1`, the Potency entry was “inactive”.

Take `O=C(/C=C/c1cccc(Cl)c1)c1nc2ccccc2[nH]1`: the Potency entry is “inactive”. Next, `O=S(=O)(c1ccc2c(c1)OCCO2)N1CCN(S(=O)(=O)c2cc(F)c(F)cc2F)CC1`: 71.3 nM (active). Next, `Cn1c2cc(B(O)O)sc2c2cnn(Cc3ccccc3F)c(=O)c21`: 6350 nM (active). Next, `Cc1cc2c(s1)c1cnn(Cc3ccc(S(C)(=O)=O)cc3)c(=O)c1n2C`: 4500 nM (active); `Cc1cc2c(s1)c1c(C)nn(Cc3ccccc3F)c(=O)c1n2C`: 20100 nM (active); `Cc1ccc(S(=O)(=O)N2CCCN(S(=O)(=O)c3ccc4c(c3)OCCO4)CC2)cc1`: 398 nM (active). As for `CC(=O)Nc1cc2c(s1)c1cnn(Cc3ccccc3F)c(=O)c1n2C`, the Potency was 17900 nM (active). Then `Cc1cc2c(s1)c1cnn(Cc3ccc(C(F)(F)F)cc3F)c(=O)c1n2C`, with 16000 nM (active); and `Cn1c2cc(CO)sc2c2cnn(Cc3ccccc3F)c(=O)c21`, with 28.4 nM (active); and `O=S(=O)(/N=C(/Sc1ccccc1)c1ccccc1)c1ccccc1`, with “inactive”. Next, `C[C@@H]1CN(S(=O)(=O)c2ccc3c(c2)OCCO3)CCN1S(=O)(=O)c1c(F)cccc1F`: 2530 nM (active); `O=S(=O)(c1c(F)cccc1F)N1CCN(S(=O)(=O)c2c(F)cccc2F)CC1`: 50.5 nM (active); `Cc1cc2c(s1)c1cnn(Cc3ccc(F)cc3)c(=O)c1n2C`: 25.3 nM (active). Next, `O=S(=O)(c1ccc2c(c1)OCCO2)N1CCN(S(=O)(=O)c2cccc[n+]2[O-])CC1`: 8970 nM (active).
